The values that follow come from PubChem BioAssay (NCI).

The panel holds about 83,000 compounds, 20% with a hit somewhere; the sample as a whole holds those more often.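 Treatment: one concentration, 48 hours, 96-well format. Scoring: percent growth, with anything below 10 considered active.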 A number with no mark means an inactive call. Activity calls are given as the source filed them.

This assay concerns SF-268 CNS. As to the kind of experiment: NCI-60 one-dose screen, 48 h (100 = growth as untreated, 0 = no growth, -100 = all killed). Conditions: 10 µM unless noted.
As for `COc1cc(C2=NN(C(C)=O)C(c3ccc(N4CCOCC4)cc3)C2)cc(OC)c1OC` (centres undefined), the growth is 99%. In the case of `COc1ccc([C@H]2c3[nH]c4ccccc4c3C[C@@H]3C(=O)N(C4CCN(Cc5ccccc5)CC4)CC(=O)N23)c(OC)c1`, the growth was 63%. Then `COc1ccc([C@H]2[C@H](O)C(=O)N2c2cc(OC)c(OC)c(OC)c2)cc1Cl`, with 44.7%. With `COc1ccc(/C=C/C(=O)c2nnn(-c3ccc(C(=O)O)cc3)c2C)cc1OC`, the growth was 99.4%.

Regarding `O=[N+]([O-])c1ccc(-c2nnc(SCc3ccc(O)c4ncccc34)n2-c2ccccc2)cc1`, the growth is 23.6%.

In the case of `O=C(NCCCNc1cc(-c2cn(-c3ccccc3)nc2-c2cccc(O)c2)ccn1)Nc1cccc(C(F)(F)F)c1`, the growth was 38.6%. To `CC(C)C(=O)Nc1ccc(-c2nc(-c3cccc(O)c3)c(-c3ccnc(Br)c3)[nH]2)cc1` belongs 54.8%. To `Cc1cc(F)cc(NS(=O)(=O)c2ccc(-c3cnc(C4CC4)o3)cc2)c1` belongs 63.6%; to `CCOC(=O)c1c(NCC(=O)Nc2cccc(Cl)c2)sc2c1CCCC2`, 84.8%; to `O=S(=O)(Nc1cc(Cl)cc(Cl)c1)c1ccc(-c2cnc(C3CC3)o2)cc1`, 66.6%. On to `COc1cc2c3c(n(CCCNC4CCC4)c(=O)c2cc1OC)-c1cc2c(cc1C3=O)OCO2`, for which the growth is 45.6%.

As for `CCOC(=O)Nc1cccc(-n2cnc3cc(-c4ccc(O)cc4)ccc32)c1`, the growth was 38.9%. Then `CC(=O)NC(C)(C)C(=O)N[C@@H](C)C(=O)NC(C)(C)C(=O)N[C@@H](C)C(=O)NC(C)(C)C(=O)N[C@@H](C)C(=O)N[C@@H](CCC(N)=O)C(=O)NC(C)(C)C(=O)N[C@H](C(=O)NC(C)(C)C(=O)NCC(=O)N[C@@H](CC(C)C)C(=O)NC(C)(C)C(=O)N1CCC[C@H]1C(=O)N[C@H](C(=O)NC(C)(C)C(=O)NC(C)(C)C(=O)N[C@@H](CCC(N)=O)C(=O)N[C@@H](CCC(N)=O)C(=O)N[C@H](CO)CC1CCCCC1)C(C)C)C(C)C`, with 46.9% [5 µM]; and `Cc1nn(-c2ccc(Cl)cc2)c(C)c1N=Nc1ccc2oc(=O)ccc2c1`, with 85.1%; and `O=C(NCCNc1cc(-c2cn(-c3ccccc3)nc2-c2cccc(O)c2)ccn1)Nc1ccc(Cl)c(C(F)(F)F)c1`, with 48.6%. Then `CN(c1ccc(Br)cc1)S(=O)(=O)c1ccc(-c2cnc(C3CC3)o2)cc1`, with 65.9%; and `CC(C)C[C@H]1C(=O)O[C@H](C(C)C)C(=O)N(C)[C@@H](C(C)C)C(=O)O[C@H](C(C)C)C(=O)N(C)[C@@H](C(C)C)C(=O)O[C@H](C(C)C)C(=O)N1C`, with 20.4%; and `CCCC(=O)NC(c1cccnc1)c1cc(Cl)c2cccnc2c1O` (centres undefined), with 42.7%.

With `Nc1nc(-c2cccc([N+](=O)[O-])c2)c(N=Nc2ccccc2[N+](=O)[O-])s1`, the growth was 19.6%. To `C/C(=N\NC(=O)CSc1nc2sc3c(c2c(=O)n1-c1ccccc1)CCC(C)C3)c1ccc(Cl)cc1` (centres undefined) belongs 23.8%. To `C#C[C@]1(O)CC[C@H]2[C@@H]3CC=C4c5sc(Nc6nc(C)cc(OC)n6)nc5CC[C@]4(C)[C@H]3CC[C@@]21C` belongs 35.8%; to `CN1CCN(c2ccc(NC(=O)Nc3ccc4c(ccn4-c4cccc(C(N)=O)n4)c3)cc2C(F)(F)F)CC1`, 82.1%.

`COc1ccc(NS(=O)(=O)c2ccc(-c3cnc(C4CC4)o3)cc2)cc1Cl`: the growth was 66.1%. Then `CC1OC(O[C@@H]2C(O)C(CO)OC(O[C@H]3COC(O[C@H]4CC[C@]5(C)[C@H]6CC[C@]78OC[C@@]9(CC[C@](C)(C=O)C[C@H]97)[C@H](O)C[C@@]8(C)[C@]6(C)CC[C@H]5C4(C)C)[C@@H](OC4OC(CO)[C@@H](O)[C@@H](O)[C@@H]4O)[C@@H]3O)[C@H]2OC2OC[C@@H](O)[C@@H](O)[C@@H]2O)[C@@H](O)[C@@H](O)[C@H]1O` (some centres undefined), with -56.3% (active). Then `COc1ccc(-c2ccc3c4c(cccc24)C(=O)N(N2C(=O)c4cccc5cccc(c45)C2=O)C3=O)cc1`, with 97.8%.

For `N#Cc1c(NC(=O)c2ccc(F)c(Cl)c2)sc2c1CCC(=O)C2`, the growth is 16.3%. To `Nc1ccc(-c2nnc(SCc3ccc(O)c4ncccc34)o2)cc1` belongs 1.12% (active).

With `IP(CCCCCCCCCCSc1n(Cc2ccc3ccccc3c2)c(-c2ccccc2)c(-c2ccccc2)[n+]1Cc1ccc2ccccc2c1)(c1ccccc1)(c1ccccc1)c1ccccc1`, the growth is -54.6% (active).

For the compound `Cc1cc(Cl)cc(NS(=O)(=O)c2ccc(-c3cnc(C4CC4)o3)cc2)c1`, the growth was 61.7%. To `COc1cc(/C=N/n2cnc3oc(-c4ccccc4)cc3c2=N)cc(CN2CCCCC2)c1O` belongs -66.9% (active); to `CCOC(=O)c1c(NC(=O)c2ccc(C(C)(C)C)cc2)sc2cc(OCCN3CCCCC3)ccc12`, 90.6%.

Regarding `NS(=O)(=O)Oc1ccc2nc(Nc3ccc(F)c(F)c3)ccc2c1`, the growth is 88.1%. Regarding `CC(=O)c1sc(Nc2cccc(Nc3nc(C)c(C)s3)c2)nc1C`, the growth was 71.1%.

In the case of `CCCCCCNC(=O)Oc1ccc(/C(=C(\C)c2ccc(OC)cc2)c2ccc(OCCN(C)C)cc2)cc1`, the growth is 78.3%.

As for `Cc1cccc(NC(c2cc3cccc4ccc5cccc2c5c43)c2nnnn2C(C)(C)C)c1C` (centres undefined), the growth was 91.1%.

With `CCOC(=O)c1c(NCC(=O)Nc2cccc([N+](=O)[O-])c2)sc2c1CCCC2`, the growth was -42.2% (active).

For `O=c1oc2ccc(-c3ccc(F)cc3F)cc2c(=O)n1-c1ccc(F)c(F)c1`, the growth was 13.7%.

For the compound `Brc1cccc(/C=N/Nc2nc(N/N=C/c3cccc(Br)c3)nc(N3CCOCC3)n2)c1`, the growth is 68.4%.

Regarding `N#C/C(=C\c1ccc2ccccc2c1)C(=O)Nc1sc2c(c1C#N)CCC2`, the growth is 103%.
